# Assay results as given in the supplement of paper PMC11732987, “Enantioselective OTUD7B fragment discovery through chemoproteomics screening and high-throughput optimisation” (Communications Chemistry, 2025).
# Values without a mark were called inactive.
# Key:
# Assay in all cases: log2 ratio of Biotin-Ahx-Ub-VS probe labelling (fragment/DMSO); higher = less target engagement (more negative = stronger competition), active = hit call of the paper (q ≤ 0.05, log2 ratio ≤ -1)
# Details in all cases: compound concentration: 200 uM; treatment time: 3 h
# OTUD6B = target: T1, OTUD6B (UniProt Q8N6M0)
# T1 sequence (whole entry): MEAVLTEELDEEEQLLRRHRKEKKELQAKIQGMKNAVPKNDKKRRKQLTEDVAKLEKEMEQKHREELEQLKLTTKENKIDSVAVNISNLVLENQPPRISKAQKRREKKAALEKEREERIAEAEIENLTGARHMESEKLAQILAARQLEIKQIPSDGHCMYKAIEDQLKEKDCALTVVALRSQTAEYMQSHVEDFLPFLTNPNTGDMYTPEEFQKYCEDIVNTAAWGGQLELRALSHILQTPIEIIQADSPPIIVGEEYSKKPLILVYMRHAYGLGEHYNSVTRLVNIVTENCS
# Procedure, shortened: (§1)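 Fragment (200 µM) or vehicle was incubated for 3 h with triplicate HEK293T lysate samples of 495 µg, which were then treated with Biotin-Ahx-Ub-VS at 0.5 µM final for 1 h. Labelled DUBs were enriched on NeutrAvidin, digested with LysC and trypsin, and analysed by diaPASEF LC-MS/MS. Values are average log2 fragment/vehicle ratios from an unpaired t-test on global-median-normalised Spectronaut label-free quantities, using proteins with ≥2 unique peptides.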
# OTUD7B = target: T2, OTUD7B (UniProt Q6GQQ9)
# T2 sequence (whole entry): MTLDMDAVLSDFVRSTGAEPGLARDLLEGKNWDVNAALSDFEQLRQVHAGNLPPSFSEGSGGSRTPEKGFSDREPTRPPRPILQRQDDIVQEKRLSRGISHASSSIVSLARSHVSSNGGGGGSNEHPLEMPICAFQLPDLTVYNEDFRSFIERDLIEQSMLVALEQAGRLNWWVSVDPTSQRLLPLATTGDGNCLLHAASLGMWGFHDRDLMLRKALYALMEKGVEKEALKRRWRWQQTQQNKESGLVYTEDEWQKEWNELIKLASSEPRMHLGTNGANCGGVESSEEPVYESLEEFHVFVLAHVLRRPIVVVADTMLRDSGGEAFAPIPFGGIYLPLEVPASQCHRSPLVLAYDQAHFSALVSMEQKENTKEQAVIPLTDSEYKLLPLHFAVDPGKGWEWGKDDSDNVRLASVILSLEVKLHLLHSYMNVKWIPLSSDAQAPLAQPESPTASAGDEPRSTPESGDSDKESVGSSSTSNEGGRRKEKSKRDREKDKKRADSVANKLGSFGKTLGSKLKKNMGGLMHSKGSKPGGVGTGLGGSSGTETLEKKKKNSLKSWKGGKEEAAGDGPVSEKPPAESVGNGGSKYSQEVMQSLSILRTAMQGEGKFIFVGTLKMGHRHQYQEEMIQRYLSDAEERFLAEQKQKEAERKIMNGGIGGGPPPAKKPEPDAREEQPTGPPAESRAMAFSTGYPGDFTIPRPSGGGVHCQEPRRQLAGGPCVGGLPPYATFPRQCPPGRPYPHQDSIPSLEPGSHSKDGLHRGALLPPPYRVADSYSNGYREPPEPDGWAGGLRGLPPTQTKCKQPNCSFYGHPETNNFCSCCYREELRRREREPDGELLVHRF
# Procedure, shortened: as §1
# PRPF8 = PRPF8 (UniProt Q6P2Q9)
# Procedure, shortened: as §1
# PSMD7 = target: T3, PSMD7 (UniProt P51665)
# T3 sequence (whole entry): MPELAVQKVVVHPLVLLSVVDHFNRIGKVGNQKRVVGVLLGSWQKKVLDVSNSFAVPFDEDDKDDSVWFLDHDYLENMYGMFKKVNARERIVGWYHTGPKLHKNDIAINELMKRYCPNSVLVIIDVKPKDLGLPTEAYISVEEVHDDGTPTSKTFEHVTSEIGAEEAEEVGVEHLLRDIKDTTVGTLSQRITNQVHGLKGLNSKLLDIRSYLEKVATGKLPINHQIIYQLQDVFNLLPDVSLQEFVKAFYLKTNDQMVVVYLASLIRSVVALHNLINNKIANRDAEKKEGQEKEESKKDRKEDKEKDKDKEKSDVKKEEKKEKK
# Procedure, shortened: as §1
# UCHL1 = UCHL1 (UniProt P09936)
# Chain of UCHL1 (P09936 whole entry, looked up): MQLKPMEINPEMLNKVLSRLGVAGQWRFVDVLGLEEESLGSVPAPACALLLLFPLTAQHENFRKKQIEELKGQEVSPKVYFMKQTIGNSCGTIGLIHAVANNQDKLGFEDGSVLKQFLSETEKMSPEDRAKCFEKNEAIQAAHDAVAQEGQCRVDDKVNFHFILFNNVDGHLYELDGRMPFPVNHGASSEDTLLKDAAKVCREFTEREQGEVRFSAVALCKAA
# Procedure, shortened: as §1
# UCHL3 = target: T4, UCHL3 (UniProt P15374)
# T4 sequence (whole entry): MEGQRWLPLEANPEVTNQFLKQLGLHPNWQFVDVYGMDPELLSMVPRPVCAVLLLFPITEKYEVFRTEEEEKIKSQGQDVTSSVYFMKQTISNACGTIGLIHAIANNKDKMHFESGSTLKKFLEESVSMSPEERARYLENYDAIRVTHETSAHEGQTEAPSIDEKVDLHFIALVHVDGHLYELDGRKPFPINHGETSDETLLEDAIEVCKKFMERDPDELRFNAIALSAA
# Procedure, shortened: as §1
# UCHL5 = target: T5, UCHL5 (UniProt Q9Y5K5)
# T5 sequence (whole entry): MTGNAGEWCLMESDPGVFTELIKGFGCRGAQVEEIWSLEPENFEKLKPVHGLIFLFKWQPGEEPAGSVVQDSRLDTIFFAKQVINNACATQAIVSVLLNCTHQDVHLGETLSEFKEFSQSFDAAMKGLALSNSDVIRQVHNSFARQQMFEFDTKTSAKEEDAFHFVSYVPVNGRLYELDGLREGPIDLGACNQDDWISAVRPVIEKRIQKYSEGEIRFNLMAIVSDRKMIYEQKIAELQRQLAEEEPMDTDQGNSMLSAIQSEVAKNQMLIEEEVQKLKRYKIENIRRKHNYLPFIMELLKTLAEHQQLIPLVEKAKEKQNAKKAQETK
# Procedure, shortened: as §1
# USP10 = USP10 (UniProt Q14694)
# Chain of USP10 (Q14694 whole entry): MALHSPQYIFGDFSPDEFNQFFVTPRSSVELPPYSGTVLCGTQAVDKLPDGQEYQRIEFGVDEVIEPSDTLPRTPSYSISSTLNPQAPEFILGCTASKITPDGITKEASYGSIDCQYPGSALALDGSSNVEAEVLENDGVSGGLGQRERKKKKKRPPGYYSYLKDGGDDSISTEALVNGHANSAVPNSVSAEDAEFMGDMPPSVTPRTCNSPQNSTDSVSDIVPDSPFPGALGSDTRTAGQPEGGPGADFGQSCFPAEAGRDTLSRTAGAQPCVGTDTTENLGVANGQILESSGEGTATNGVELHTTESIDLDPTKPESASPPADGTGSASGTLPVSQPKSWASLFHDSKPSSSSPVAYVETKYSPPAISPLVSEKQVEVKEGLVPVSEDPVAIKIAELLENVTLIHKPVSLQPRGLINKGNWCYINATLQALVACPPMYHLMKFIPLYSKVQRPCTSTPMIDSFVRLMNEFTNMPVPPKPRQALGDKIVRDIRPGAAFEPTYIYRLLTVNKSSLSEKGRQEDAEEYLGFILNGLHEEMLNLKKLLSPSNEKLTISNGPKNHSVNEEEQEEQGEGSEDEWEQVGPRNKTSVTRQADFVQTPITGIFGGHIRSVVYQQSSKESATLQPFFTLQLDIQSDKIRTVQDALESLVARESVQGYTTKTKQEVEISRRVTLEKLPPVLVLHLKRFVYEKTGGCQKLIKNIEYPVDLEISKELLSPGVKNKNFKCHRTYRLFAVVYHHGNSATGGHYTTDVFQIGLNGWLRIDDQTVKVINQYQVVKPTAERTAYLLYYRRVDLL
# Procedure, shortened: as §1
# USP15 = target: T6, USP15 (UniProt Q9Y4E8)
# T6 sequence (whole entry): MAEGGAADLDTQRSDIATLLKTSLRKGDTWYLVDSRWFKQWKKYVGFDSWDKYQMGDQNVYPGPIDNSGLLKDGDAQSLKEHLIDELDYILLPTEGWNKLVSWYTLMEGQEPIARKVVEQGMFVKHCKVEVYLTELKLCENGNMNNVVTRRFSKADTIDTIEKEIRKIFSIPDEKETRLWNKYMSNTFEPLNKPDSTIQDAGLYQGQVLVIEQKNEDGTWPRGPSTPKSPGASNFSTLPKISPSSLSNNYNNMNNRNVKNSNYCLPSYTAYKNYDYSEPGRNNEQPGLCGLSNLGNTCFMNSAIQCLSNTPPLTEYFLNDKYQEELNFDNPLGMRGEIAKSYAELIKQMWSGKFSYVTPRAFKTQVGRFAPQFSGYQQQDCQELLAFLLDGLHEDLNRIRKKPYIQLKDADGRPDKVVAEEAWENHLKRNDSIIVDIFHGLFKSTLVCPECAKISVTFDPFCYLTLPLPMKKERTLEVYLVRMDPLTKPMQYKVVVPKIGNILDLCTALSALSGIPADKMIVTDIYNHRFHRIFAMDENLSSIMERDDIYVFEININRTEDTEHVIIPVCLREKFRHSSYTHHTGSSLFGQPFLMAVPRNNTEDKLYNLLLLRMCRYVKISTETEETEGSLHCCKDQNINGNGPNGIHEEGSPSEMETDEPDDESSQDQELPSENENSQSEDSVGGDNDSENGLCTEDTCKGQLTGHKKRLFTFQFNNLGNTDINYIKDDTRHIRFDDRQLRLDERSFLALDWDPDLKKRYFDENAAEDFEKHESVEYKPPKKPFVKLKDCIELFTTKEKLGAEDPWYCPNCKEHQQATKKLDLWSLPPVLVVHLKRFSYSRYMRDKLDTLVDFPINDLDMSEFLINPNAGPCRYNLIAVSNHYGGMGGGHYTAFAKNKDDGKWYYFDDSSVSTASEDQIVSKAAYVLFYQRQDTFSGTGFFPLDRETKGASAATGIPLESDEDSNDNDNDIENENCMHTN
# Procedure, shortened: as §1
# USP16 = USP16 (UniProt Q9Y5T5)
# Chain of USP16 (Q9Y5T5 whole entry, looked up): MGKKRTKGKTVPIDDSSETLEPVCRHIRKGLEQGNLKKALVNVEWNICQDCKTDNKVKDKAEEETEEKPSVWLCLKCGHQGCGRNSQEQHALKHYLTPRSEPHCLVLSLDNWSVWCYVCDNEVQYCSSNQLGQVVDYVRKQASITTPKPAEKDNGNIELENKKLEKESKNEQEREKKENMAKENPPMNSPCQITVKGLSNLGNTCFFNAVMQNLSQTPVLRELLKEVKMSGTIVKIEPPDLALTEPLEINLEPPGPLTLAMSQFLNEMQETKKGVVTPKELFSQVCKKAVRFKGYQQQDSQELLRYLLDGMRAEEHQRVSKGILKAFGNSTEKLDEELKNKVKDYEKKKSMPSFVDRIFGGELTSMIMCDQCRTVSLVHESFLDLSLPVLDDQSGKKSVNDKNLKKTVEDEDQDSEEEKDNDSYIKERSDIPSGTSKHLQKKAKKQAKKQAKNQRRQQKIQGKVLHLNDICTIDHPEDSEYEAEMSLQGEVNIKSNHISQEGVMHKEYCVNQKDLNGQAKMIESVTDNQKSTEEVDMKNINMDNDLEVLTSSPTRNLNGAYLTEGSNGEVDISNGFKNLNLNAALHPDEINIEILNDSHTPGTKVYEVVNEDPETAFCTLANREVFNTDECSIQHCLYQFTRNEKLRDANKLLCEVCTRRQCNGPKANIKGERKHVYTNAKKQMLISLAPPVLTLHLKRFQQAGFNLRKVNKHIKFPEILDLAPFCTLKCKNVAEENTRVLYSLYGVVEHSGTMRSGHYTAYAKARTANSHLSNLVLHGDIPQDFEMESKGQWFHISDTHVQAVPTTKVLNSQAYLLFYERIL
# Procedure, shortened: as §1
smiles,measurement,setting,value
Cl.O=C(CCl)NCc1cc2c(nc1O)CCCC2,log2 ratio of Biotin-Ahx-Ub-VS probe labelling,OTUD6B,-0.123
same,log2 ratio of Biotin-Ahx-Ub-VS probe labelling,OTUD7B,-0.66
same,log2 ratio of Biotin-Ahx-Ub-VS probe labelling,PRPF8,-0.141
same,log2 ratio of Biotin-Ahx-Ub-VS probe labelling,PSMD7,-0.244
same,log2 ratio of Biotin-Ahx-Ub-VS probe labelling,UCHL1,-1.64 (active)
same,log2 ratio of Biotin-Ahx-Ub-VS probe labelling,UCHL3,0.175
same,log2 ratio of Biotin-Ahx-Ub-VS probe labelling,UCHL5,-0.407
same,log2 ratio of Biotin-Ahx-Ub-VS probe labelling,USP10,-0.083
same,log2 ratio of Biotin-Ahx-Ub-VS probe labelling,USP15,-0.148
same,log2 ratio of Biotin-Ahx-Ub-VS probe labelling,USP16,-0.389
